CYP2C9 inh: inhibitors of human CYP2C9. inhibition, % at 5 µM. P11712. CYP2C9 Supersomes, luciferin-H conversion, luminescence. actives 20% (n = 96,000);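 active = blocking of liver enzyme CYP2C9 beyond about 50% at 5 µM, limit read from the data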
PLAP act: activates human placental alkaline phosphatase | activation fold at 20 µM | purified PLAP enzyme, luminescent substrate read-out; stronger effect = higher value | actives 1.2% (n = 96,000) | AID 696; in the data active = activation fold above about 2
CYP2C9 act: CYP2C9 (human) activation; P11712; AID 1024; recombinant CYP2C9, luciferin-H conversion, luminescence; stronger effect = higher value; factor 1 = untreated enzyme, 0 = blocked; actives 1.4% (n = 96,000); activation factor at 5 µM;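 active = activation factor of 2 or more for CYP2C9 at a 5 µM dose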;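 note: 0 = sulfaphenazole-blocked wells and 1 = vehicle-only wells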
CYP2C19 inhib: inhibitors of human CYP2C19; P33261; CYP2C19 Supersomes, luciferin-H EGE luminescence, 30 min; inhibition, % at 5 µM; actives 21% (n = 96,000); AID 778;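 active = CYP2C19 inhibition above a set limit at 5 µM in the primary screen, cut at about 50% in these data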;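 note: plate controls were negative control wells for no effect and 2.5 mM tranylcypromine positive control for full effect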
Target sequence (P33261 whole entry, looked up): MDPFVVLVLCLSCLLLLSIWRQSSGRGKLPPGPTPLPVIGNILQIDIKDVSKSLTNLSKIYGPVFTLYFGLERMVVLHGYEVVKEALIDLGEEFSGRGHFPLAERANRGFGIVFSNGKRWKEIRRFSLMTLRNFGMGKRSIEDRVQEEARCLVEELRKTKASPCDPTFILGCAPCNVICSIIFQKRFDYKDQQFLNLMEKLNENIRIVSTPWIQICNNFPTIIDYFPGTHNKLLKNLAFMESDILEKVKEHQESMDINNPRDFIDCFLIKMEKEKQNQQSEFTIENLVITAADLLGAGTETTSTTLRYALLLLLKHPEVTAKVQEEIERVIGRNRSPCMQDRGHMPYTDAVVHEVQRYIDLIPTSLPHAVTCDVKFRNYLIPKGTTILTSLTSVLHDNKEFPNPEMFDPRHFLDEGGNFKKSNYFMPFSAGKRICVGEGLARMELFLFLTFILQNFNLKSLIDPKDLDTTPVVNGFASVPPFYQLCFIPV
CYP2C19 activ: increases human CYP2C19 enzyme activity | recombinant CYP2C19, luciferin-H EGE luminescence; stronger effect = higher value; 0 = fully inhibited enzyme, 1 = untreated enzyme | activation factor at 5 µM | 96,000 tested, under 10 active | P33261;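 active = activation factor of at least 2 at 5 µM in the primary screen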;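 note: 0 = wells with 2.5 mM tranylcypromine and 1 = vehicle-only wells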
The depositor's hits bear a star. This is a sample that favours compounds with a hit; in the whole collection about 31% have one here.

SMILES	CYP2C9 inh	PLAP act	CYP2C9 act	CYP2C19 inhib	CYP2C19 activ
CCn1cc(CNC(=O)CCc2ccc(OC)cc2)cn1	2	1	1	15	0.8
COCCn1c(-c2ccccc2)cnc1N	1	1.1	1	-3	1
CC(C)CC(OC(=O)c1ccco1)C(=O)NC1CCCCC1 (stereo not given)	87*	1.2	0.1	83*	0.2
CC1(C)NC(=O)N(CC(O)COC2CCCCC2)C1=O (stereo not given)	42	1.1	0.6	82*	0.2
O=c1c(-c2ccnn2-c2cccc(Cl)c2)cnc2n1CCS2	46	0.9	0.5	91*	0.1
CC1CCN(S(=O)(=O)c2ccc3c(c2)oc(=O)n3CC(=O)N2c3ccccc3CC2C)CC1 (stereo not given)	42	1.2	0.6	46	0.5
Cc1coc(C)c1C(=O)CC1(O)C(=O)Nc2cc(Cl)cc(Cl)c21 (stereo not given)	50	1.6	0.5	59*	0.4
CCS(=O)(=O)c1ccc2oc(Nc3ccccc3C)nc2c1	54*	1.3	0.5	59*	0.4
CN1CCN(S(=O)(=O)c2ccc(N(C)Cc3cccs3)nc2)CC1	-40	1.3	1.4	4	1
NC(=O)C1CCN(C(=O)CSc2ccccn2)CC1	-16	0.9	1.2	-5	1
CCN(CC)C(=O)CCNS(=O)(=O)c1ccc(C)cc1	-22	1	1.2	37	0.6
COc1ccc(-n2c(Cc3cccn3C)nnc2SCC(=O)Nc2ccc(Cl)cc2)cc1	85*	1.3	0.1	37	0.6
NS(=O)(=O)c1ccc(CNC(=O)/C=C/c2c(Cl)cccc2Cl)cc1	-48	1.1	1.5	-9	1.1
COc1ccc(OC)c(C(=O)COC(=O)C2CC3CCCC(C2)C3=O)c1 (stereo not given)	-45	1	1.4	50*	0.5
Cc1csc(C(C#N)C(=O)c2cc3ccccc3o2)n1 (stereo not given)	60*	1	0.4	4	1
C=CCCC(=O)Nc1nc(C)c(-c2csc(Nc3cc(Cl)ccc3OC)n2)s1	32	1.1	0.7	15	0.8
Cc1ccc(NC(=O)NC(=O)CSc2nnnn2C)c(C)c1	-14	0.7	1.1	16	0.8
COc1ccc(OC(=O)c2ccc3nsnc3c2)cc1	0	1	1	11	0.9
Cc1ccc(S(=O)(=O)Nc2ccccc2-c2ccccc2)cc1	49	0.9	0.5	58*	0.4
CSc1ccc(C2C(C#N)=C(N)Oc3c2ccc(=O)c2c(C)oc(C)c32)cc1 (stereo not given)	59*	1.3	0.4	17	0.8
Cc1ccc(N(CC(=O)N2CCn3c2nc2ccccc23)S(=O)(=O)c2c(C)n[nH]c2C)cc1	64*	0.9	0.4	25	0.8
Cc1ccc(C(CC(=O)N2CCOCC2)c2ccco2)cc1 (stereo not given)	22	1.4	0.8	84*	0.2
COc1ccc(S(=O)(=O)N(Cc2ccccc2)Cc2nc3ccccc3c(=O)[nH]2)cc1	49	0.9	0.5	55*	0.4
CCn1c(SCC(=O)Nc2cc(C)on2)nnc1-c1ccc(S(=O)(=O)N2CCN(C)CC2)cc1	13	2*	0.9	-24	1.2
CCOc1ncccc1C(=O)OCC(=O)N1CC(=O)Nc2ccccc21	-32	1	1.3	-11	1.1
SMILES	CYP2C9 inh	PLAP act	CYP2C9 act	CYP2C19 inhib	CYP2C19 activ
Cc1cccc(-c2cc(C(=O)Nc3ccc4c(c3)OCCO4)c3ccccc3n2)c1	60*	1.2	0.4	23	0.8
Cc1ccc(C)c(N(C(=O)Cc2cccs2)C(C(=O)NC2CCCC2)c2ccc(C)o2)c1 (stereo not given)	73*	0.9	0.3	-7	1.1
c1csc(CNCCN2CCOCC2)c1	22	1	0.8	6	0.9
COC(=O)c1oc2ccc(Br)cc2c1NC(=O)CCCN1C(=O)c2ccccc2C1=O	64*	1.1	0.4	43	0.6
CCN(CC)S(=O)(=O)c1ccc(OC)c(NC(=O)c2cc([N+](=O)[O-])ccc2Cl)c1	32	0.9	0.7	5	0.9
COc1ccccc1OCCC(=O)OCCN1C(=O)c2ccccc2C1=O	13	1	0.9	56*	0.4
COc1ccc2cnn(-c3ccccc3)c(=O)c2c1OC	14	0.8	0.9	5	1
CCCc1ncc(C(O)c2ccc(OC)cc2)n1C (stereo not given)	25	0.9	0.8	17	0.8
O=C(c1cccc(C(=O)N2CCN(Cc3ccccc3)CC2)c1)N1CCN(Cc2ccccc2)CC1	82*	1.7	0.2	97*	0
CCOc1ccc(Br)cc1S(=O)(=O)NCCN(C)C	-8	1	1.1	-14	1.1
CC(C)NC(=O)CN(C)S(=O)(=O)c1ccc(F)cc1	-1	1	1	-3	1
CN(C)c1cccc2c(S(=O)(=O)N3CCOCC3)cccc12	-83	1	1.8	30	0.7
COc1ccc2[nH]c(=O)c(CN(Cc3ccccc3)Cc3nnnn3CC3CCCO3)cc2c1 (stereo not given)	43	1.4	0.6	72*	0.3
O=C(Nc1cnccn1)c1cccs1	-9	1	1.1	-10	1.1
COc1ccc(N(C)S(=O)(=O)c2cccc3cccnc23)c(OC)c1	16	0.9	0.8	60*	0.4
Cc1ccc(S(=O)(=O)Nc2cccc3ncccc23)s1	-154	1.4	2.5*	45	0.6
COc1cc2[nH]c(=O)n(CCCCCC(=O)N3CCN(c4ccccc4)CC3)c(=O)c2cc1OC	70*	1.7	0.3	79*	0.2
CCOC(=O)Cn1nnnc1CN(Cc1cccs1)Cc1cc2cc(C)ccc2[nH]c1=O	32	1	0.7	65*	0.3
N#C/C(=C(/O)C(Cl)c1ccccc1)c1nc2ccccc2s1 (stereo not given)	77*	1.3	0.2	58*	0.4
N#Cc1ccc(OCc2nnc(SCC(=O)N3CCCc4ccccc43)n2-c2ccccc2)cc1	87*	1.7	0.1	85*	0.1
CCN(CC)C(=O)CSc1nnc(-c2ccccn2)n1-c1ccc(C)c(C)c1	-1	1.4	1	-5	1.1
CN(C)S(=O)(=O)N1CCN(S(=O)(=O)c2ccc(F)cc2)CC1	0	0.9	1	13	0.9
COc1ccc(/C=C/C(=O)NC(=S)NNC(=O)c2cccnc2)cc1OC	14	2*	0.9	-9	1.1
CC(=O)NCC(=O)NC(C(=O)Nc1ccc2c(c1)OCCO2)c1ccccc1 (stereo not given)	-4	1.3	1	-4	1
Cc1ccc(SCc2[nH]nc3c2C2(C(=O)Nc4ccc([N+](=O)[O-])cc42)C(C#N)=C(N)O3)cc1 (stereo not given)	52*	1.7	0.5	34	0.7
Cc1nc(-c2ccccn2)sc1C(=O)Nc1ccc(Cl)c(Cl)c1	41	0.9	0.6	10	0.9
CCCc1cc(=O)[nH]c(SCC(=O)NC2CCCCC2)n1	12	0.8	0.9	42	0.6
OC(COc1ccccc1)CN1CCN(c2ncccn2)CC1 (stereo not given)	5	0.8	0.9	28	0.7
CCOC(=O)COc1ccc(CCNC(C)=O)cc1	-111	1	2.1*	-13	1.1
COc1ccc(-c2cc(C(=O)Nc3ccccc3SC)no2)cc1	-27	0.8	1.3	1	1

Compound activity: PubChem BioAssay, Sanford-Burnham Center for Chemical Genomics
